Source: PMC11574364

Target: T1, RAVER1 (Homo sapiens, UniProt Q8IY67)
T1 sequence: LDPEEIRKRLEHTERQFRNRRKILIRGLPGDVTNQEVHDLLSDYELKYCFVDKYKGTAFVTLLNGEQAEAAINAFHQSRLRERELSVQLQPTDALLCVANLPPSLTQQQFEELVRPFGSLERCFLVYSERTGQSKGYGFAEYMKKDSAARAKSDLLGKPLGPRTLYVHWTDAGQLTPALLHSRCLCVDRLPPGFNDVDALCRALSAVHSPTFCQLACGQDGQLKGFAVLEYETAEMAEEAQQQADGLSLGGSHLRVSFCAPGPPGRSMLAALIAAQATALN
Assay: protein domain microarray probed with biotinylated miRNA; Domain array: 20 mM Tris-HCl pH 7.4, 200 mM KCl, 0.2 mM EDTA, 0.05% NP40, 2 ug/ul heparin, overnight 4 C. ORF array: PBS pH 7.0 with RNase inhibitor, 100 ng RNA; high values mean tight binding
Conditions: ssRNA

UGAGGUAGUAGGUUGUGUGGUU and UGAGGUAGUAGGUUGUAUAGUU are within error of each other in binding signal: 22.3 ± 5.17 fluorescence intensity for the first, 21.1 ± 4.28 fluorescence intensity for the second.

UGAGGUAGUAGGUUGUAUGGUU showed a binding signal of 26.62 ± 0.0495 fluorescence intensity.

Target: T2, REXON (Homo sapiens, UniProt Q96IC2)
T2 sequence: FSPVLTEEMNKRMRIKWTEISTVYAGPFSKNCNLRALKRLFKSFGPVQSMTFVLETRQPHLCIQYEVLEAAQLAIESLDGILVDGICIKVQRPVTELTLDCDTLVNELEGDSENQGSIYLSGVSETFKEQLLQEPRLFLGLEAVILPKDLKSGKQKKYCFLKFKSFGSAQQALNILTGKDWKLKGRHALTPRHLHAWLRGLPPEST
Assay: as above
Conditions: ssRNA

Going from UGAGGUAGUAGGUUGUGUGGUU to CAGUGCAAUGAUGAAAGGGCAU, the binding signal falls from 198.5 ± 0.0919 fluorescence intensity to 88.4 ± 1.34 fluorescence intensity.

Going from UGAGGUAGUAGGUUGUAUAGUU to AGAGGUAGUAGGUUGCAUAGUU, the binding signal rises from 30.1 ± 0.375 fluorescence intensity to 106 ± 7.17 fluorescence intensity.

UGAGGUAGUAGGUUGUAUGGUU was tested, and the binding signal was 102 ± 6.23 fluorescence intensity.

Target: IGF2BP2(1-2) (Homo sapiens, UniProt Q9Y6M1)
Assay: as above
Conditions: ssRNA

Chain of IGF2BP2(1-2) (Q9Y6M1 176-362): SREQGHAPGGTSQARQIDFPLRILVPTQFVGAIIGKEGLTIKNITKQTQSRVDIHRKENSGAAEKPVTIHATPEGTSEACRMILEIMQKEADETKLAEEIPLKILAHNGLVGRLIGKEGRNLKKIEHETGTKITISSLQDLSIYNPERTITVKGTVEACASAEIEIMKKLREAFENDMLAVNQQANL

Going from UGAGGUAGUAGGUUGUGUGGUU to CAGUGCAAUGAUGAAAGGGCAU, the binding signal falls from 31.4 ± 2.92 fluorescence intensity to 24.1 ± 3.02 fluorescence intensity.

First: AGAGGUAGUAGGUUGCAUAGUU
Second: UGAGGUAGUAGGUUGUAUGGUU
The binding signal of the first is lower: 23 ± 1.49 fluorescence intensity for the first, 26.07 ± 0.24 fluorescence intensity for the second.

Target: FXR1(1-2) (Homo sapiens, UniProt P51114)
Assay: as above
Conditions: ssRNA

Chain of FXR1(1-2) (P51114 201-372): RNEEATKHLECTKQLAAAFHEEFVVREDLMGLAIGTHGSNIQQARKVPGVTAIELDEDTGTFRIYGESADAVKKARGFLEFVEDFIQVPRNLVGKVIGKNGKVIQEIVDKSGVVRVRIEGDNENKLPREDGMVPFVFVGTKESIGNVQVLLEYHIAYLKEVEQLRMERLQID

First: UGAGGUAGUAGGUUGUGUGGUU
Second: CAGUGCAAUGAUGAAAGGGCAU
The binding signal of the first is higher: 436 ± 32.2 fluorescence intensity for the first, 111.8 ± 0.544 fluorescence intensity for the second.

Compared with UGAGGUAGUAGGUUGUAUAGUU, AGAGGUAGUAGGUUGCAUAGUU is higher in binding signal: 34.3 ± 0.7 fluorescence intensity for the first, 46.8 ± 0.523 fluorescence intensity for the second.

First: UAGCUUAUCAGACUGAUGUUGA
Second: UGAGGUAGUAGGUUGUAUGGUU
The binding signal of the first is lower: 31.1 ± 0.919 fluorescence intensity for the first, 95 ± 11.4 fluorescence intensity for the second.

Target: RBPMS (Homo sapiens, UniProt Q93062)
Assay: as above
Conditions: ssRNA

Chain of RBPMS (Q93062 1-125): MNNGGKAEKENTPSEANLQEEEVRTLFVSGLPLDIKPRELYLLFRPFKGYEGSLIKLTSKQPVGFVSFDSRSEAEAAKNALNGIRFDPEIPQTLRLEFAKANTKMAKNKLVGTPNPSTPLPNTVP

First: UGAGGUAGUAGGUUGUGUGGUU
Second: CAGUGCAAUGAUGAAAGGGCAU
The binding signal of the first is lower: 168 ± 4.32 fluorescence intensity for the first, 844 ± 72.7 fluorescence intensity for the second.

Compared with UGAGGUAGUAGGUUGUAUAGUU, AGAGGUAGUAGGUUGCAUAGUU is higher in binding signal: 63.4 ± 5.39 fluorescence intensity for the first, 754 ± 55.2 fluorescence intensity for the second.

UGAGGUAGUAGGUUGUAUGGUU showed a binding signal of 145 ± 43.8 fluorescence intensity.

Target: T3, TRA2B (Homo sapiens, UniProt P62995)
T3 sequence: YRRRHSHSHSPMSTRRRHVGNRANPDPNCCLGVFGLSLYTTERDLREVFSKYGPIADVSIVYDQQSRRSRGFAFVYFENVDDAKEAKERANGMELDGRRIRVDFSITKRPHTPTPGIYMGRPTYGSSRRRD
Assay: as above
Conditions: ssRNA

Going from UGAGGUAGUAGGUUGUGUGGUU to CAGUGCAAUGAUGAAAGGGCAU, the binding signal falls from 748 ± 54 fluorescence intensity to 656 ± 15.9 fluorescence intensity.

First: UGAGGUAGUAGGUUGUAUAGUU
Second: AGAGGUAGUAGGUUGCAUAGUU
The binding signal of the first is lower: 97.2 ± 22.2 fluorescence intensity for the first, 1220 ± 41.8 fluorescence intensity for the second.

UGAGGUAGUAGGUUGUAUGGUU was tested, and the binding signal was 1050 ± 32.8 fluorescence intensity.

Target: T4, SFRS12 (Homo sapiens, UniProt Q8WXA9)
T4 sequence: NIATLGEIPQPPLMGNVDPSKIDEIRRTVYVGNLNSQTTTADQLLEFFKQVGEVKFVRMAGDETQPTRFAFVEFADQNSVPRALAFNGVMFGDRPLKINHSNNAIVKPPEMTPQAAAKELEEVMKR
Assay: as above
Conditions: ssRNA

Going from UGAGGUAGUAGGUUGUGUGGUU to CAGUGCAAUGAUGAAAGGGCAU, the binding signal falls from 314 ± 21.7 fluorescence intensity to 243 ± 4.09 fluorescence intensity.

Going from UGAGGUAGUAGGUUGUAUAGUU to AGAGGUAGUAGGUUGCAUAGUU, the binding signal rises from 44.9 ± 2.62 fluorescence intensity to 364 ± 21 fluorescence intensity.

Going from UAGCUUAUCAGACUGAUGUUGA to UGAGGUAGUAGGUUGUAUGGUU, the binding signal rises from 30.2 ± 10.4 fluorescence intensity to 264 ± 26.8 fluorescence intensity.
